In PubChem BioAssay (NCATS):
Records with an inconclusive call do not appear. Activity calls are given as the source filed them. Unless noted, calls follow the shape of the dose curve; as a rule, active = well fitted curve in either direction with a large enough effect (not every such curve was filed as active); inconclusive = small, poorly fitted or top-dose-only effect, or another doubt; inactive = flat fitted curve, though single readings scatter.

Legend:
[1] = AP1 Signaling Pathway (AID 357); conditions: ME-180 AP-1-bla reporter, EGF-induced, beta-lactamase ratio, 5 h; at 17.2 µM (top of the series) unless noted; also: % is scaled to controls: 0 for no effect and ±100 for the full control effect
Method in brief: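 ME-180 cells with beta-lactamase reporter under AP-1 response element, stimulated with EC50 EGF; compounds tested in titration series, 5 h at 37 °C. CCF4 substrate added 2.5 h at room temperature; 460/530 nm emission ratio gave %activity and AC50.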

[2] = NFAT Signaling Pathway (AID 444); conditions: Jurkat NFAT-bla M1, carbachol, beta-lactamase ratio, 5 h; at 17.2 µM (top of the series) unless noted;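 also: carbachol stimulus at about its EC50 of 1 µM final; % is scaled to controls: 0 for no effect and ±100 for the full control effect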
Method in brief: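 Read-out: CCF4 FRET ratio (460 nm/530 nm) after 1 h RT dye loading, used for %activity and AC50 from titration series. Cells: Jurkat NFAT-β-lactamase/M1 line, treated with compound plus 1 uM carbachol for 5 h, 37 °C.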

[3] = biological target: Glucocorticoid receptor (Homo sapiens) (UniProt P04150); assay: GR-GFP Redistribution (AID 450;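 active = compounds whose dose series gives a full or clear partial fitted curve of increased nuclear translocation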; also: potency is read from the fitted curve at half-maximal effect)
[4] = qHTS Assay for Identification of Small Molecule Agonists for Hypoxia Response Element Signaling Pathway (AID 914; active = well fitted activation curve with a large enough effect in the signal ratio, with a control signal flat, not every such curve was filed as active; the % refers to the signal ratio; also: potency is read from the fitted curve at half-maximal effect); conditions: ME-180 (cervical carcinoma) HRE-bla reporter, beta-lactamase ratio, CoCl2, 17 h; activation: hits give high values
Method in brief: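 Positive modulation of EC50 CoCl2-induced hypoxia response element signaling is measured in ME-180 cells with a beta-lactamase reporter. Compounds are titrated, incubation runs 17 hours, and %Activity derives from the blue/green ratio.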

[5] = biological target: Glucocorticoid receptor (Homo sapiens) (UniProt P04150); assay: GR-EFC Redistribution (AID 451; calls by dose curve; also: potency is read from the fitted curve at half-maximal effect); conditions: CHO-K1 GR-EFC translocation, beta-gal luminescence, 2 h
Method in brief: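 Translocation of GR-ED fusion to nuclear EA restores b-gal, read by luminescence after 1 h room-temperature detection. Engineered CHO-K1 biosensor cells, 1,000/well, exposed 2 h at 37 C to titrations up to 46 uM final.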

[6] = biological target: 3',5'-cyclic-AMP phosphodiesterase 4B (Homo sapiens) (UniProt Q07343); assay: qHTS Assay for Inhibitors of PDE-IV (AID 607; active = well fitted activation curve with a large enough effect in the main read-out, with a control signal flat, not every such curve was filed as active; also: % of control where 0% means no effect)
Method in brief: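 ACTOne HEK293 cells carry a modified cAMP-gated CNG channel and express endogenous PDE4; plated 1000 cells/well, compounds up to 22.9 uM final. Membrane-potential dye fluorescence (ex 535/em 590) was read; parental cells received 10 uM forskolin + 100 uM RO 20-1724.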

[7] = biological target: Guanine nucleotide-binding protein G(i) subunit alpha-1 (Homo sapiens) (UniProt P63096); assay: qHTS Assay for Inhibitors of RGS12 GoLoco Motif Activity (Green Fluorophore) (AID 879; active = well fitted curve in the direction sought with a large enough effect; an effect the other way counts as inactive or inconclusive;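 also: 0% = labeled peptide with Gαi1 and full inhibition = labeled peptide alone without protein; negative values mean loss of peptide binding seen as reduced polarization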)
Method in brief: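 A drop in FITC polarization marked displacement of the FITC-tagged RGS12 GoLoco peptide (10 nM) from Gαi1 (50 nM). Compounds were incubated 10 min at room temperature in Tris pH 7.5 buffer containing 150 mM NaCl, 0.1 mM GDP and 0.05% NP40; unlabeled peptide titration served as control.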

[8] = biological target: Cytochrome P450 2C9 (Homo sapiens) (UniProt P11712); assay: qHTS Assay for Inhibitors and Substrates of Cytochrome P450 2C9 (AID 883; active = well fitted curve in the direction sought with a large enough effect; an effect the other way counts as inactive or inconclusive; also: % is scaled to controls: 0 for no effect and ±100 for the full control effect; nearly all actives have a fitted effect of over 60% in size)
Method in brief: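 Luminescent read-out of deoxyluciferin hydroxylation, normalized to 57uM sulphaphenazole (AC100). Reaction: 10nM enzyme, 100uM Luciferin-H (equal to KM), 25mM KPO4, 10 min compound preincubation, then 60 min with NADPH regeneration, both at 37C.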

[9] = biological target: Cytochrome P450 3A4 (Homo sapiens) (UniProt P08684); assay: qHTS Assay for Activators of Cytochrome P450 3A4 (AID 885; active = well fitted curve in the direction sought with a large enough effect; an effect the other way counts as inactive or inconclusive; also: nearly all actives have a fitted effect of over 65% in size)
Method in brief: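 CYP3A4 activity: Luciferin-PPXE O-dealkylation, 25uM substrate, 200mM KPO4, RT throughout. Read-out is luciferase luminescence; higher values reflect activation.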

[10] = qHTS Assay for Identification of Small Molecule Agonists for Thrombopoietin (TPO) Signaling Pathway (AID 917; active = well fitted curve in the direction sought with a large enough effect; an effect the other way counts as inactive or inconclusive; also: % is scaled to controls: 0 for no effect and ±100 for the full control effect)
Method in brief: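 Human TPO receptor–transfected Ba/F3 cells (murine, IL-3-dependent) in IL-3-deficient medium; compounds plus TPO at EC50, 26 pM final; 24 hrs, 37 C; GpIIb-luciferase luminescence after 10 min RT detection.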

[11] = biological target: Muscarinic acetylcholine receptor M1 (Rattus norvegicus) (UniProt P08482); assay: qHTS Assay for Antagonists of Acetylcholine Muscarinic M1 Receptor: Kinetic Measurement of Intracellular Calcium Response (AID 943; active = well fitted curve in the direction sought with a large enough effect; an effect the other way counts as inactive or inconclusive; also: potency is read from the fitted curve at half-maximal effect; nearly all actives have a fitted effect of over 75% in size)
Method in brief: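 Read-out: peak over basal Fluo-4 fluorescence, kinetic at 1 Hz for 4 min after EC80 carbachol (100 nM final). Rat M1-CHO cells, dye loaded 1 h at 37C, compound added 10 min before agonist.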

[12] = biological target: Pyruvate kinase (Leishmania mexicana) (UniProt Q27686); assay: qHTS Validation Assay for Inhibitors of Leishmania Mexicana Pyruvate Kinase (AID 945; active = well fitted curve in the direction sought with a large enough effect; an effect the other way counts as inactive or inconclusive;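 also: 0% = DMSO only neutral control wells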)
Method in brief: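 qHTS eight-point titrations against 0.2 nM LmPYK (E451W) in imidazole buffer pH 7.2 with 0.5 mM PEP, 0.1 mM ADP; 1 h, room temperature. Readout: PKLight luminescence, normalized to neutral DMSO wells.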

[13] = biological target: Pyruvate kinase PKM (Homo sapiens) (UniProt P14618); assay: qHTS Assay for Activators of Human Muscle Pyruvate Kinase (AID 954; active = well fitted curve in the direction sought with a large enough effect, not every such curve was filed as active;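 also: 0% = uninhibited enzyme and -100% = no enzyme or full thiadiazolimine inhibition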)
Method in brief: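 A coupled luminescent readout tracked ATP made from ADP by purified PKM2. Final conditions included 0.1 nM enzyme, PEP and ADP at 0.5 and 0.1 mM, pH 7.2 imidazole buffer with BSA, and a one-hour room-temperature reaction.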

[14] = biological target: Alpha-galactosidase A (Homo sapiens) (UniProt P06280); assay: Counterscreen for Glucocerebrosidase Inhibitors: qHTS Assay for Human alpha-Galactosidase at pH 4.5 (AID 992; active = well fitted curve in the direction sought with a large enough effect; an effect the other way counts as inactive or inconclusive; also: 0% is about no effect)
Method in brief: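 Citrate buffer pH 4.5, Tween-20 0.005%. Enzyme 2 nM, substrate 80 uM, 20 min RT. Stop pH 10. Fluorescence Ex 365/Em 440. AC50 by Hill fit.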

[15] = biological target: alpha-glucosidase (Oryza sativa, rice) (UniProt Q653V4); assay: Counterscreen for Glucocerebrosidase Inhibitors: qHTS Assay for Rice alpha-Glucosidase at pH 5.0 (AID 997; active = well fitted curve in the direction sought with a large enough effect; an effect the other way counts as inactive or inconclusive;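 also: 0% = full activity with enzyme and -100% = basal without enzyme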)
Method in brief: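 Endpoint fluorogenic assay at pH 5.0: compounds (0.7 nM to 77 uM) titrated against 4 nM rice enzyme and 400 uM 4-MU-alpha-glucoside for 20 min at room temperature; NaOH/glycine stop, read ex 365/em 440 nm, Hill-fitted AC50.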

Chain of Glucocorticoid receptor (Homo sapiens) (P04150 whole entry, looked up, the tested form may be a part): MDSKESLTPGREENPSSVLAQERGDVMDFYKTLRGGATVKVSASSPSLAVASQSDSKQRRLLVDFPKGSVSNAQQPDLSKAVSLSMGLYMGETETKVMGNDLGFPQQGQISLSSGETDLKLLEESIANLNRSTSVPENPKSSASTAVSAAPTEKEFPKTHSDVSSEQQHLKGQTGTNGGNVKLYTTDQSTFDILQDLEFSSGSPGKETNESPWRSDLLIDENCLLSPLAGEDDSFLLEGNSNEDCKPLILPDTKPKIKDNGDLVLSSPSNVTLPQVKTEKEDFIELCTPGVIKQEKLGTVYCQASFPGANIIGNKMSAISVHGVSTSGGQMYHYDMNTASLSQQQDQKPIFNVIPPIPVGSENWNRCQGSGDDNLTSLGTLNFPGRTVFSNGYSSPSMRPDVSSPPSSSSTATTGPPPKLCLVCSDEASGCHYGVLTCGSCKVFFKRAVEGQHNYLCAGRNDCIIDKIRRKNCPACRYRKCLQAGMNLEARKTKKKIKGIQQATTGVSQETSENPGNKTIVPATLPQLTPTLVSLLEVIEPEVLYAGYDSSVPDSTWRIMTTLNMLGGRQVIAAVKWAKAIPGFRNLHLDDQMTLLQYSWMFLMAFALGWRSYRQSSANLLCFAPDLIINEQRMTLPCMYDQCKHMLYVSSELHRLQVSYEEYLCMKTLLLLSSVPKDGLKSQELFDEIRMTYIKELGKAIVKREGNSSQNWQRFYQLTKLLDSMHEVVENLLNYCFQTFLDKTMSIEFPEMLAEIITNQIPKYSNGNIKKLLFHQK
Chain of 3',5'-cyclic-AMP phosphodiesterase 4B (Homo sapiens) (Q07343 whole entry, looked up): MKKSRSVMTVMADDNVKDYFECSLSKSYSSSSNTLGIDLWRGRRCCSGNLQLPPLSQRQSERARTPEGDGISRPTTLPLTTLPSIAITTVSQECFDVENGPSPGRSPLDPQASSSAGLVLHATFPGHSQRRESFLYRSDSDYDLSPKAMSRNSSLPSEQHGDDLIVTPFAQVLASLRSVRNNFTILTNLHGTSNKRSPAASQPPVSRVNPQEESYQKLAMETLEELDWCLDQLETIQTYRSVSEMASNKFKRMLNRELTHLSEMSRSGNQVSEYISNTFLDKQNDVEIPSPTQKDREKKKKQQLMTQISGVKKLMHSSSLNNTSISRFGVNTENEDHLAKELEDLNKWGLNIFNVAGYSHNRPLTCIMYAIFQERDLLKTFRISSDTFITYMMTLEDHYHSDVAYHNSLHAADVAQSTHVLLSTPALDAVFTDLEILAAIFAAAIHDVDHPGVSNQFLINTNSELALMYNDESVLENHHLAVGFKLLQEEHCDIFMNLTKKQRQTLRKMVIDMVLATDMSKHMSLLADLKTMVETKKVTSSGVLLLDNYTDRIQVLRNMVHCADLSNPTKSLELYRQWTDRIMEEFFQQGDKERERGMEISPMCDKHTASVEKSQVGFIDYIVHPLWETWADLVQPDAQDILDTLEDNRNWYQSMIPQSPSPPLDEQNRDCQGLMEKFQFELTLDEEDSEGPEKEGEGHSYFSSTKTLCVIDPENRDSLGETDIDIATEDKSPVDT
Chain of Pyruvate kinase PKM (Homo sapiens) (P14618 whole entry, looked up): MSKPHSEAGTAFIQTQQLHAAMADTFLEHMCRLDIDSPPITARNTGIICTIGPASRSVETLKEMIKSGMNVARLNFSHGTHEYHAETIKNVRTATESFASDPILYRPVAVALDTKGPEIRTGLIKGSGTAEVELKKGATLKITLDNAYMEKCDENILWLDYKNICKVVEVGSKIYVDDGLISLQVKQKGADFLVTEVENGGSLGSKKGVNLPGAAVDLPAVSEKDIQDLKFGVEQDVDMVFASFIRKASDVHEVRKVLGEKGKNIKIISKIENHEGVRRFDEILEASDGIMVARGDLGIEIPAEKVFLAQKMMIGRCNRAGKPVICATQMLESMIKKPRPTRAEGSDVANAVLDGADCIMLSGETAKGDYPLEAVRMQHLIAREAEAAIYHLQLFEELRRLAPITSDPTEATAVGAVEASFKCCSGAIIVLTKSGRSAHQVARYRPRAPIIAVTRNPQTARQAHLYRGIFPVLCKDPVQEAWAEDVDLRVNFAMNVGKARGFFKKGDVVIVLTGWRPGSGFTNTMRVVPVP
Chain of Alpha-galactosidase A (Homo sapiens) (P06280 whole entry, looked up): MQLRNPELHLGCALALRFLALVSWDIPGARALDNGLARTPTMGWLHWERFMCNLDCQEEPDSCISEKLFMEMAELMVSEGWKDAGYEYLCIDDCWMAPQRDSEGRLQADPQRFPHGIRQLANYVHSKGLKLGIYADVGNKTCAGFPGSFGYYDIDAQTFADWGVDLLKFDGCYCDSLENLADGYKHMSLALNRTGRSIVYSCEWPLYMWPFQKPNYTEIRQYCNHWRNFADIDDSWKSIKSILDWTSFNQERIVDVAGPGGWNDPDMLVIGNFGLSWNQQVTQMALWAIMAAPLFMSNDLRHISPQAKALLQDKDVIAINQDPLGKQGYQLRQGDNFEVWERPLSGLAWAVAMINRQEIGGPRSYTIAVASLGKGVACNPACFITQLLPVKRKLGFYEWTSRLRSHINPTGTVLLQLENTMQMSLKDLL
Chain of Guanine nucleotide-binding protein G(i) subunit alpha-1 (Homo sapiens) (P63096 whole entry, looked up): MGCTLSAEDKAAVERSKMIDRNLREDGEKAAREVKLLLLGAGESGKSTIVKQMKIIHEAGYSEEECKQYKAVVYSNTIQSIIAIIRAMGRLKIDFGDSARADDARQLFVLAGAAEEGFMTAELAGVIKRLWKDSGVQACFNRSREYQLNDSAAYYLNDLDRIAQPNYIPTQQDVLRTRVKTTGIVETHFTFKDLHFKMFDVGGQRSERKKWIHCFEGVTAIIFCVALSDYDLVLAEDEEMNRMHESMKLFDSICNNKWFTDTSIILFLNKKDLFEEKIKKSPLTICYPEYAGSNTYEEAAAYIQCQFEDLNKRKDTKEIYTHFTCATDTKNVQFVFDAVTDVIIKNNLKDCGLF
Chain of Pyruvate kinase (Leishmania mexicana) (Q27686 2-499 E452W): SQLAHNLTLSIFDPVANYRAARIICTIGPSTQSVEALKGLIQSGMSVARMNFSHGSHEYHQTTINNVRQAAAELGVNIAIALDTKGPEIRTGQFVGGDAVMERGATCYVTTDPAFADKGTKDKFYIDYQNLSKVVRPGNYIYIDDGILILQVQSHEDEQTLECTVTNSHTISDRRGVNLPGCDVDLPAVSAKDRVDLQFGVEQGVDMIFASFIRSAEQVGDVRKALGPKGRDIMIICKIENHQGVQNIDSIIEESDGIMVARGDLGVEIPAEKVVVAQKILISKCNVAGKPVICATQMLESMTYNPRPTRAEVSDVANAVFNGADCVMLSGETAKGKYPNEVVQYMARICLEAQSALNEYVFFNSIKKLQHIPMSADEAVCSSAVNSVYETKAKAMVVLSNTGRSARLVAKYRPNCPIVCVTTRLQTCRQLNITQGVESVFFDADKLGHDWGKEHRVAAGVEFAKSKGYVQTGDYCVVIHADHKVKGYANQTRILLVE
Chain of Cytochrome P450 3A4 (Homo sapiens) (P08684 whole entry, looked up): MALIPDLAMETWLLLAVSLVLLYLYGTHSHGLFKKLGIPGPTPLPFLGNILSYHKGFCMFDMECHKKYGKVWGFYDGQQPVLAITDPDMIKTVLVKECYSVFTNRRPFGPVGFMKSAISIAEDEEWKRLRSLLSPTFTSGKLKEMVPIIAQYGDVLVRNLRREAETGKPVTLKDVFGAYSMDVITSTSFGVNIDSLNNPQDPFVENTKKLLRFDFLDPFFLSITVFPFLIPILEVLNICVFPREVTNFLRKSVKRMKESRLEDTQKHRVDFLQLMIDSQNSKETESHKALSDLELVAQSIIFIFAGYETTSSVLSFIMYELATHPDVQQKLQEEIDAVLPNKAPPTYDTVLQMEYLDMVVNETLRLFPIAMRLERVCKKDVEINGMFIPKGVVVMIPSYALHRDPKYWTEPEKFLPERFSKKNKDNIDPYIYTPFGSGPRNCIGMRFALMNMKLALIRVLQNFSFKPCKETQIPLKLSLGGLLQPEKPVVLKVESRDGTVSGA
Chain of Muscarinic acetylcholine receptor M1 (Rattus norvegicus) (P08482 whole entry, looked up): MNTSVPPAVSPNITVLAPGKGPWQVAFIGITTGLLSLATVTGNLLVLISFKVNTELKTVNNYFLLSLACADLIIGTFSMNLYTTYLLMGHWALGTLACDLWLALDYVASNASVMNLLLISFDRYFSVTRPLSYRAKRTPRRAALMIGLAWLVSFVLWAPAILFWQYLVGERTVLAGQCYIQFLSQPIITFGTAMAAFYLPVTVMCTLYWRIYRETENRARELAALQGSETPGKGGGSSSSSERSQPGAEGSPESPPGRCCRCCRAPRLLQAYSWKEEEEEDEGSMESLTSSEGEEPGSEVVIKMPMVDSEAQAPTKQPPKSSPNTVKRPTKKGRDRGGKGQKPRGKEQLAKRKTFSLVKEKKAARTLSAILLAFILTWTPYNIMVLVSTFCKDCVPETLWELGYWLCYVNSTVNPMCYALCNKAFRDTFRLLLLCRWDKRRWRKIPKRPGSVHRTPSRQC
Chain of Cytochrome P450 2C9 (Homo sapiens) (P11712 whole entry, looked up): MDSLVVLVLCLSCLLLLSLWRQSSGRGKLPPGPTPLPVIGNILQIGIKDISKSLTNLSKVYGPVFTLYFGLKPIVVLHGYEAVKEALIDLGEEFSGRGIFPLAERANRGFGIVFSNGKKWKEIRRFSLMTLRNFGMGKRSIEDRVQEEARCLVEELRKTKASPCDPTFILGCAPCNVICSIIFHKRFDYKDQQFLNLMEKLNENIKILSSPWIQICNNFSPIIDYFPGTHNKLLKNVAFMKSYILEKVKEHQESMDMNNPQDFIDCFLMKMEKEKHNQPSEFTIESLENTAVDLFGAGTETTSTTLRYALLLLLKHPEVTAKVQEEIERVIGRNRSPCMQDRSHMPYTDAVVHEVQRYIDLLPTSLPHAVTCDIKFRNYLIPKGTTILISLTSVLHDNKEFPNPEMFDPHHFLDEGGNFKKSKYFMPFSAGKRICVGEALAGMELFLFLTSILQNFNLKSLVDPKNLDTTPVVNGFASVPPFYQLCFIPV

Oc1ccc(Br)cc1CNn1cnnc1
inactive: activity change, negative = inhibition [1] 2.16% | activity change, negative = inhibition [2] 9.44% | Potency [3] > 20.6 µM

COc1ccccc1C(=O)N1CCN(Cc2ccc3c(c2)OCO3)CC1
inactive: activity change, negative = inhibition [1] -11.7% | activity change, negative = inhibition [2] -10.5% | Potency [3] > 20.6 µM

CC1N(O)C(c2ccc(Cl)cc2Cl)N(O)C1(C)C (configuration not stated)
inactive: activity change, negative = inhibition [1] -0.0716% | activity change, negative = inhibition [2] -14.6% | Potency [3] > 20.6 µM

O=C(NO)c1ccccc1O
inactive: activity change, negative = inhibition [1] -4.21% | activity change, negative = inhibition [2] -9.27% | Potency [3] > 20.6 µM

CCC(=O)Nc1nc(C)c(Oc2ccccc2)c(=O)[nH]1
inactive: activity change, negative = inhibition [1] 6.64% | activity change, negative = inhibition [2] 9.01% | Potency [3] > 20.6 µM

CC(C)CC(NC(=O)OC(C)(C)C)C(=O)NCc1ccccc1 (configuration not stated)
inactive: activity change, negative = inhibition [1] -7.56% | activity change, negative = inhibition [2] -25.8% | Potency [3] > 20.6 µM

O=C(/C=C/c1ccccc1)c1ccccc1
inactive: activity change, negative = inhibition [1] 19.8% | activity change, negative = inhibition [2] -14.4% | Potency [3] > 20.6 µM

CSc1nc2sc3c(c2c(=O)n1C1CCCCC1)CCN(C)C3
active: activity change, negative = inhibition [2] -81.1%
inactive: activity change, negative = inhibition [1] -0.967% | Potency [3] > 20.6 µM

CCOC(=O)N1CCN(/C=C(\C#N)c2nc3ccccc3s2)CC1
inactive: activity change, negative = inhibition [1] -15.9% | activity change, negative = inhibition [2] 13.1% | Potency [3] > 20.6 µM

C[C@]12CC[C@@H]3c4ccc(O[C@@H]5O[C@H](C(=O)O)[C@@H](O)[C@H](O)[C@H]5O)cc4CC[C@H]3[C@@H]1C[C@@H](O)[C@@H]2O
inactive: activity change, negative = inhibition [1] 4.45% | activity change, negative = inhibition [2] -30% | Potency [3] > 20.6 µM

CCOC(=O)CSc1nc(N)c(C#N)c(-c2ccc(OC)cc2)c1C#N
inactive: activity change, negative = inhibition [1] -27.1% | activity change, negative = inhibition [2] 2.57% | Potency [3] > 20.6 µM

Cc1cc(C)n(-c2nnc(C)n2/N=C/c2ccco2)n1
inactive: activity change, negative = inhibition [1] 4.26% | activity change, negative = inhibition [2] -7.08% | Potency [3] > 20.6 µM

CCOC(=O)C(O)(C1C(=O)CC(C)(C)CC1=O)C(F)(F)F (configuration not stated)
inactive: activity change, negative = inhibition [1] 10.7% | activity change, negative = inhibition [2] 7.75%
active: Potency [4] 10 µM

CCCCCCCCCCCCCCCCCC(=O)NC[C@@H](COP(=O)([O-])OCC[N+](C)(C)C)OCC
active: activity change, negative = inhibition [2] 28.6% [at 38 µM] | Potency [11] 7.08 µM
inactive: activity change, negative = inhibition [1] -12.5% [at 38 µM] | Potency [3] > 46 µM | Potency [5] > 46 µM | Potency [6] | outcome [7] | Potency [8] | Potency [9] | Potency [10] | Potency [12] | outcome [13] | outcome [14] | outcome [15]

c1ccc2c(c1)CCC[C@H]2C1=NCCN1
inactive: activity change, negative = inhibition [1] 4.49% [at 38 µM] | activity change, negative = inhibition [2] -2.65% [at 38 µM] | Potency [6] | outcome [7] | Potency [10] | Potency [12] | outcome [13] | outcome [14] | outcome [15]
